Results taken from PubChem BioAssay (NCATS).
Inconclusive results are not listed. Calls of active or inactive are those of the source. Unless noted, calls follow the shape of the dose curve; as a rule, active = well fitted curve in either direction with a large enough effect (not every such curve was filed as active); inconclusive = small, poorly fitted or top-dose-only effect, or another doubt; inactive = flat fitted curve, though single readings scatter.

Tests used:
[1] = molecular target: Lysosomal acid glucosylceramidase (Homo sapiens) (UniProt P04062); assay: Glucocerebrosidase-p2 (AID 348; in the data active = potency below about 10 µM; also: potency is read from the fitted curve at half-maximal effect); details: purified GBA, blue fluorogenic substrate, 40 min
Outline: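 Normal human glucocerebrosidase (0.2 nM) with blue fluorogenic substrate (80 uM final) in citrate/phosphate pH 5.9 with 10mM sodium taurocholate, 0.01% tween-20; 40 min RT, NaOH/glycine stop; fluorescence Ex 365/Em 440; AC50 from a titration from 0.6 nM upwards.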

[2] = AP1 Signaling Pathway (AID 357); details: ME-180 AP-1-bla reporter, EGF-induced, beta-lactamase ratio, 5 h; at 7.69 µM (top of the series) unless noted;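 also: ME-180 reporter cells stimulated with EGF at its EC50 level; % is scaled to controls: 0 for no effect and ±100 for the full control effect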
Outline: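 Read-out was the 460nm/530nm emission ratio (excitation 405nm) after CCF4 loading for 2.5 hours at room temperature. Cells carried an AP-1-driven beta-lactamase reporter, were stimulated with EC50 EGF plus compound for 5 hours, and AC50 values came from titrations.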

[3] = NFAT Signaling Pathway (AID 444); details: Jurkat NFAT-bla M1, carbachol, beta-lactamase ratio, 5 h; at 7.69 µM (top of the series) unless noted;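 also: carbachol stimulus at about its EC50 of 1 µM final; % is scaled to controls: 0 for no effect and ±100 for the full control effect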
Outline: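 Jurkat cells with NFAT-driven β-lactamase reporter and co-expressed M1 receptor, stimulated with carbachol (final 1 uM, ~EC50), compound titration, 5 h at 37 °C. CCF4 loaded 1 h at RT; 460/530 nm ratio gave %activity and AC50.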

[4] = molecular target: Glucocorticoid receptor (Homo sapiens) (UniProt P04150); assay: GR-GFP Redistribution (AID 450;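 active = compounds whose dose series gives a full or clear partial fitted curve of increased nuclear translocation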; also: potency is read from the fitted curve at half-maximal effect); details: U2OS GR-GFP nuclear translocation, laser cytometry, 2 h
[5] = molecular target: Glucocorticoid receptor (Homo sapiens) (UniProt P04150); assay: GR-EFC Redistribution (AID 451; calls by dose curve; also: potency is read from the fitted curve at half-maximal effect); details: CHO-K1 GR-EFC translocation, beta-gal luminescence, 2 h
Outline: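 CHO-K1 cells expressing nuclear EA and GR-ED fragments of b-gal; compounds titrated up to 46 uM final, 2 h at 37 C. GR nuclear translocation read as complemented b-gal luminescence after 1 h RT detection.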

[6] = molecular target: Mitogen-activated protein kinase 10 (Mus musculus) (UniProt Q61831); assay: JNK3 AlphaScreen Assay (AID 530); details: JNK3 lysate, c-Jun phosphorylation; series mostly up to 11.4 µM;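 also: kinase came from lysate of stimulated human HepG2 cells; signal reports phosphorylation of biotinylated GST-cJun 1-79 at Ser73 with 10 µM ATP; % is scaled to controls: 0 for no effect and ±100 for the full control effect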
Outline: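 HepG2 lysate (IL-1b/TNFa pre-activated) + biotin-GST-cJun 1-79 + anti-pSer73 cJun; cpd titration, 15 min RT; ATP 10 uM start; Tris pH 7.6, MgCl2, DTT, vanadate; beads in EDTA buffer; AlphaScreen.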

[7] = molecular target: 3',5'-cyclic-AMP phosphodiesterase 4B (Homo sapiens) (UniProt Q07343); assay: qHTS Assay for Inhibitors of PDE-IV (AID 607; active = well fitted activation curve with a large enough effect in the main read-out, with a control signal flat, not every such curve was filed as active; also: % of control where 0% means no effect); details: HEK293 ACTOne CNG channel cells, membrane potential fluorescence; series mostly up to 22.9 µM
Outline: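 The readout is membrane depolarisation from a cAMP-sensing CNG channel, detected with a potential dye at ex 535/em 590. Cells were HEK293-derived (endogenous PDE-IV) at 1000 cells/well, titrated up to 22.9 uM final.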

[8] = Stat Signaling Pathway (AID 446); details: ME-180 (cervical carcinoma) SIE beta-lactamase reporter, IL-6 stimulated, 5 h; at 7.69 µM (top of the series) unless noted;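 also: ME-180 cervical cancer cells given 40 pM IL-6 alongside compound; SIE-controlled beta-lactamase reporter measured as 460/530 nm FRET emission ratio; % is scaled to controls: 0 for no effect and ±100 for the full control effect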
Outline: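 Emission at 460 and 530 nm (excitation 405 nm) reports SIE-controlled beta-lactamase in ME-180 cells. Cells received compound with 40 pM IL-6 for 5 hrs at 37 C; data scaled between 300 pM IL-6 and 125 nM JAK-inhibitor controls.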

[9] = molecular target: Cytochrome P450 2C19 (Homo sapiens) (UniProt P33261); assay: qHTS Assay for Inhibitors and Substrates of Cytochrome P450 2C19 (AID 899; active = well fitted curve in the direction sought with a large enough effect; an effect the other way counts as inactive or inconclusive; also: nearly all actives have a fitted effect of over 60% in size; also: potency is read from the fitted curve at half-maximal effect); details: recombinant CYP2C19, luciferin-H EGE luminescence; series mostly up to 11.4 µM
Outline: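 5 nM human CYP2C19 with 10uM Luciferin-H EGE (at KM) in 50mM KPO4, compound preincubated 10 min at 37C, then NADPH regeneration for 60 min at 37C. Luciferin read by luminescence after detection reagent; normalized to 57uM ketoconazole as full inhibition.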

[10] = molecular target: Cytochrome P450 2C9 (Homo sapiens) (UniProt P11712); assay: qHTS Assay for Inhibitors and Substrates of Cytochrome P450 2C9 (AID 883; active = well fitted curve in the direction sought with a large enough effect; an effect the other way counts as inactive or inconclusive; also: % is scaled to controls: 0 for no effect and ±100 for the full control effect; nearly all actives have a fitted effect of over 60% in size); details: recombinant CYP2C9, luciferin-H luminescence, 60 min; series mostly up to 11.4 µM
Outline: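 Human CYP2C9 (10nM) with Luciferin-H at 100uM (its KM) in 25mM KPO4; compound preincubated 10 min at 37C, then NADPH regeneration for 60 min at 37C. Luciferin read by luminescence after detection reagent; normalized to 57uM sulphaphenazole as full inhibition.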

[11] = molecular target: Cytochrome P450 3A4 (Homo sapiens) (UniProt P08684); assay: qHTS Assay for Inhibitors and Substrates of Cytochrome P450 3A4 (AID 884; active = well fitted curve in the direction sought with a large enough effect; an effect the other way counts as inactive or inconclusive; also: % is scaled to controls: 0 for no effect and ±100 for the full control effect; nearly all actives have a fitted effect of over 50% in size); details: recombinant CYP3A4, Luciferin-PPXE luminescence; series mostly up to 57.1 µM
Outline: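 Luminescent readout of luciferin produced by CYP3A4 (20 nM) dealkylation of Luciferin-PPXE, 25 uM (its KM). NADPH-driven reaction ran 60 min at RT after 10 min compound preincubation; data scaled to 57 uM ketoconazole as 100% inhibition.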

[12] = molecular target: Cytochrome P450 2D6 (Homo sapiens) (UniProt P10635); assay: qHTS Assay for Inhibitors and Substrates of Cytochrome P450 2D6 (AID 891; active = well fitted curve in the direction sought with a large enough effect; an effect the other way counts as inactive or inconclusive;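 also: luciferin methyl ether substrate demethylated by CYP2D6 with NADPH regeneration; % is scaled to controls: 0 for no effect and ±100 for the full control effect; nearly all actives have a fitted effect of over 60% in size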); details: recombinant CYP2D6, luciferin-ME EGE luminescence; series mostly up to 11.4 µM
Outline: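 Luminescent read-out of luciferin formed by 5 nM human CYP2D6 demethylating 30 uM Luciferin-ME EGE (Km level) over 60 min at room temperature after NADPH regeneration addition. Data normalized to full inhibition by 1.43 uM quinidine.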

[13] = molecular target: Cytochrome P450 3A4 (Homo sapiens) (UniProt P08684); assay: qHTS Assay for Activators of Cytochrome P450 3A4 (AID 885; active = well fitted curve in the direction sought with a large enough effect; an effect the other way counts as inactive or inconclusive; also: nearly all actives have a fitted effect of over 65% in size); details: recombinant CYP3A4, Luciferin-PPXE luminescence, 60 min; series mostly up to 11.4 µM
Outline: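 Activators are scored by enhanced luminescence from CYP3A4 conversion of luciferin-PPXE (25uM, equal to KM) to luciferin, after 60 min at RT with an NADPH-regenerating system.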

Sequence of Cytochrome P450 2C19 (Homo sapiens) (P33261 whole entry, looked up): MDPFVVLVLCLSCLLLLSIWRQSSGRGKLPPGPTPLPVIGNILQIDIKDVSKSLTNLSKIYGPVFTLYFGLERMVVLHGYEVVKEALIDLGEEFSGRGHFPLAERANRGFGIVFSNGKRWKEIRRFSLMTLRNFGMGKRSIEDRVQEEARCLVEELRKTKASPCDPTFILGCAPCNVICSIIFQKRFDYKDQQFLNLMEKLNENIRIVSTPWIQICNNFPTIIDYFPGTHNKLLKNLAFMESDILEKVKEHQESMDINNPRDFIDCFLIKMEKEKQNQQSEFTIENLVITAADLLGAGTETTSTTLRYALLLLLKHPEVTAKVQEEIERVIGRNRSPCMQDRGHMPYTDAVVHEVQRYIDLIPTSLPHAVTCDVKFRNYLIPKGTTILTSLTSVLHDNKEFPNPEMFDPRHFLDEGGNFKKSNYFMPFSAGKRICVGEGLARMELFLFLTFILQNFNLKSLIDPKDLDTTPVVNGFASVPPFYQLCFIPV
Sequence of Glucocorticoid receptor (Homo sapiens) (P04150 whole entry, looked up, the tested form may be a part): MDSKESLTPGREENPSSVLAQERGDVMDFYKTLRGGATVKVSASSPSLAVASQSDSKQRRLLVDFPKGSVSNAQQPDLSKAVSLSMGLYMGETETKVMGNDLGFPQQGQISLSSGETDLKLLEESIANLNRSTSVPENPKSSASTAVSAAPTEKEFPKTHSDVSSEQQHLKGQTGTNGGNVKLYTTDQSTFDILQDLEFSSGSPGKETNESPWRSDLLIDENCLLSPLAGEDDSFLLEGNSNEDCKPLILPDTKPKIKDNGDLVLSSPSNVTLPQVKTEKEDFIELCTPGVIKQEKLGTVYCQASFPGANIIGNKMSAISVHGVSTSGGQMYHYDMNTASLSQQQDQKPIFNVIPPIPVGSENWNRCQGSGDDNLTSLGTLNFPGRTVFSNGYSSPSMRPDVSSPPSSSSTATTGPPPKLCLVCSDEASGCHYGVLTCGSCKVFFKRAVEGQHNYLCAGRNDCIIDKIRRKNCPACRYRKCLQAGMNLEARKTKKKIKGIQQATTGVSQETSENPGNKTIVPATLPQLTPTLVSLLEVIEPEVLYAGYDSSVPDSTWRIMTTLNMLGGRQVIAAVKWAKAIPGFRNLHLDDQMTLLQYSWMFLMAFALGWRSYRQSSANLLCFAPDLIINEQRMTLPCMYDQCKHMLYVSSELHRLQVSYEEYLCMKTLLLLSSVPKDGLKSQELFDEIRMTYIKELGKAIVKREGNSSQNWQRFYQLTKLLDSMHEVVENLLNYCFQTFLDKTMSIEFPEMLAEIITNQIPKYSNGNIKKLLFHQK
Sequence of 3',5'-cyclic-AMP phosphodiesterase 4B (Homo sapiens) (Q07343 whole entry, looked up): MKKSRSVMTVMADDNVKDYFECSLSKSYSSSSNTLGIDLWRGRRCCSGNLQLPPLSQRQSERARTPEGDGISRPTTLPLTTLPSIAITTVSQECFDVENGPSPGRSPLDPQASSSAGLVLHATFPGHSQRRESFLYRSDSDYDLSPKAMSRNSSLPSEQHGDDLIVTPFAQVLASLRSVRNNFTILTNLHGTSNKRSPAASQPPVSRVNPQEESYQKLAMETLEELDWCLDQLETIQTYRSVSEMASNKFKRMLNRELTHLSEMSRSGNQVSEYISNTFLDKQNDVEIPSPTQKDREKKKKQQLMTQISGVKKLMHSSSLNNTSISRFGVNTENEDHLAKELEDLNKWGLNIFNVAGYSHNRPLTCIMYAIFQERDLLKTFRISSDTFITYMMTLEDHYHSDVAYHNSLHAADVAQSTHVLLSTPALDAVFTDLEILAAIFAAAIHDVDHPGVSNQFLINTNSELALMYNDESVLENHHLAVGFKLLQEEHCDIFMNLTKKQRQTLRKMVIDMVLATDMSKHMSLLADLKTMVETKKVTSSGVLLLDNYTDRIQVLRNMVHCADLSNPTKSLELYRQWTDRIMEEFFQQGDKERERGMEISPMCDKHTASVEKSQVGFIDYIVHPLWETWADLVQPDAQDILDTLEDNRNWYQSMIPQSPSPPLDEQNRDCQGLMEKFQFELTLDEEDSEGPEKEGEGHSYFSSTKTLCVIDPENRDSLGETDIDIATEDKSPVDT
Sequence of Lysosomal acid glucosylceramidase (Homo sapiens) (P04062 whole entry, looked up): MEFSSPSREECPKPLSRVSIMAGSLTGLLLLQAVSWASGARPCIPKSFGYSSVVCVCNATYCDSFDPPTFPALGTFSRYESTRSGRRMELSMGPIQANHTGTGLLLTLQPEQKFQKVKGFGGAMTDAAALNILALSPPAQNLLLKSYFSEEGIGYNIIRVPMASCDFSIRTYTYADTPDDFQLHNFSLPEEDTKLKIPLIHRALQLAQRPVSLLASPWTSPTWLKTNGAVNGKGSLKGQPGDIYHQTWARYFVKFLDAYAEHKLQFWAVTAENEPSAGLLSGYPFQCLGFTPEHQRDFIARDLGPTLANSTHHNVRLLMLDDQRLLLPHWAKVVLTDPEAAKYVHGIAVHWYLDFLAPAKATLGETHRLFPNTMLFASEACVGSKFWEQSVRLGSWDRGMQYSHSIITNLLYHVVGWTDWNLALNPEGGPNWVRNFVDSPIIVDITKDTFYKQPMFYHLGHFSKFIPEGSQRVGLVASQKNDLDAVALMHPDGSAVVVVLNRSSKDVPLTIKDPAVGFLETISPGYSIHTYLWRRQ
Sequence of Cytochrome P450 3A4 (Homo sapiens) (P08684 whole entry, looked up): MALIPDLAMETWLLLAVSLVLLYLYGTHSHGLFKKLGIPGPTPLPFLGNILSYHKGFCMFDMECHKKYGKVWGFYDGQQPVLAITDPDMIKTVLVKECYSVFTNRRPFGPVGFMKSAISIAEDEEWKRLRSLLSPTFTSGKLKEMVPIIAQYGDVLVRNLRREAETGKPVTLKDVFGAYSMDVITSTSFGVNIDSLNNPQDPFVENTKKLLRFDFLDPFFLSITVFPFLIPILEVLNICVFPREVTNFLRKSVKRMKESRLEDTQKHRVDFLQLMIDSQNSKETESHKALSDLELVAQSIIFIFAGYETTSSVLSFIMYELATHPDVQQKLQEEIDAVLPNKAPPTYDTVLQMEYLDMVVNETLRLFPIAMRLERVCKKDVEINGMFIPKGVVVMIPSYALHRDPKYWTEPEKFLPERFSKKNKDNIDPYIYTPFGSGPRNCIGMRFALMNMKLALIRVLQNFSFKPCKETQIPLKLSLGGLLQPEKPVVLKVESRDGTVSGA
Sequence of Cytochrome P450 2C9 (Homo sapiens) (P11712 whole entry, looked up): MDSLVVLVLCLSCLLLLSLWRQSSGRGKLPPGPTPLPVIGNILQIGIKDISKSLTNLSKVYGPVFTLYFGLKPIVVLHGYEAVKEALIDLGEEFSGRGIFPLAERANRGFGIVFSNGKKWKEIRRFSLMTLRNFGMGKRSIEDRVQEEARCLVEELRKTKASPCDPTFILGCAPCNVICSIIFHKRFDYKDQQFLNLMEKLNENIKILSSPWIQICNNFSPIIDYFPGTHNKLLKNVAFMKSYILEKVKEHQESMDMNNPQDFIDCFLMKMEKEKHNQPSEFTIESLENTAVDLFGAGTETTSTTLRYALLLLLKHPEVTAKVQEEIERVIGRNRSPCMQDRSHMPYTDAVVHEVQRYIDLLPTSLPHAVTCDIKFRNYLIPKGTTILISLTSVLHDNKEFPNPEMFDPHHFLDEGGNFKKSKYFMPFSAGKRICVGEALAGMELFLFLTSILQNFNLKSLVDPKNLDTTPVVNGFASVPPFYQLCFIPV
Sequence of Cytochrome P450 2D6 (Homo sapiens) (P10635 whole entry, looked up): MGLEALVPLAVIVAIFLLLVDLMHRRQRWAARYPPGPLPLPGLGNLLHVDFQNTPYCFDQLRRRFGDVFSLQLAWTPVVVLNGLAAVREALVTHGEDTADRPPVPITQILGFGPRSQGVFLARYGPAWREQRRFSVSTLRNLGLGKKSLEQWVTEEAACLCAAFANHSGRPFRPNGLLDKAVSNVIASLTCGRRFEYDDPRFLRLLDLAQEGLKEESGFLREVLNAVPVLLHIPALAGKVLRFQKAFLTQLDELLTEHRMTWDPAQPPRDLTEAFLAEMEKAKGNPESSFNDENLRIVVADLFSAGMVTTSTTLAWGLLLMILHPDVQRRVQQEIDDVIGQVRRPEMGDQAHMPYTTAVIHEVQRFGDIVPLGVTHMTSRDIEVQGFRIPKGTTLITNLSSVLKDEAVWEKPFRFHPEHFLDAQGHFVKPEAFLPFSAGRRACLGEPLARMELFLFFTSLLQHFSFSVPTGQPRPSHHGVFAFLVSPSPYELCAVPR

NCCSc1nc(-c2ccccc2)c(-c2ccccc2)o1
inactive: Potency [1] > 11.4 µM | activity change, negative = inhibition [2] 2.27% | activity change, negative = inhibition [3] -4.41% | Potency [4] > 46 µM | Potency [5] > 9.22 µM | Potency [6] | Potency [7]

C=C(CC(=O)O)C(=O)O (tested in a mixture with another compound)
inactive: Potency [1] > 11.4 µM | activity change, negative = inhibition [2] 6.49% | activity, negative = inhibition [8] -4.69% | Potency [4] > 46 µM | Potency [5] > 9.22 µM | Potency [6] | Potency [7]

CC(C)=C[C@H]1[C@@H](C(=O)Oc2ccccc2C(C)C)C1(C)C
inactive: Potency [1] > 11.4 µM | activity change, negative = inhibition [2] 9.15% | activity change, negative = inhibition [3] 3.56% | Potency [4] > 46 µM | Potency [5] > 9.22 µM | Potency [6] | Potency [7]
active: Potency [9] 1.26 µM

O=C1CSC(=S)N1/N=C\c1ccc(Cl)c([N+](=O)[O-])c1
inactive: Potency [1] > 11.4 µM | activity change, negative = inhibition [2] 1.11% | activity change, negative = inhibition [3] 6.49% | Potency [4] > 46 µM | Potency [5] > 9.22 µM | Potency [6] | Potency [7]

CCN(CC)CCN1C(=O)c2cccc3cc(N)cc(c23)C1=O
inactive: Potency [1] > 11.4 µM | activity change, negative = inhibition [2] 25.3% | activity change, negative = inhibition [3] -6.74% | Potency [4] > 46 µM | Potency [5] > 9.22 µM | Potency [6] | Potency [7]

CC(C)(CN)SCc1ccccc1
inactive: Potency [1] > 11.4 µM | activity change, negative = inhibition [2] 5.51% | activity change, negative = inhibition [3] -0.0753% | Potency [4] > 46 µM | Potency [5] > 9.22 µM | Potency [6] | Potency [7]

O=C(O)CSCC(=O)c1ccccc1
inactive: Potency [1] > 11.4 µM | activity change, negative = inhibition [2] 3.6% | activity change, negative = inhibition [3] 11.1% | Potency [4] > 46 µM | Potency [5] > 9.22 µM | Potency [6] | Potency [7] | Potency [10] | activity change, negative = inhibition [11] -4.13% [at 11.4 µM] | Potency [12] | Potency [9]

N#C/C(=C(\O)C(=O)O)c1ccc(-c2cccc3ccccc23)cc1
inactive: Potency [1] > 11.4 µM | activity change, negative = inhibition [2] -3.67% | activity change, negative = inhibition [3] 4.07% | Potency [4] > 46 µM | Potency [5] > 9.22 µM | Potency [6] | Potency [7] | Potency [9]

Fc1cccc(Cl)c1/C=N\N=C1c2ccccc2-c2ccccc21
inactive: Potency [1] > 11.4 µM | activity change, negative = inhibition [2] 13.6% | activity, negative = inhibition [8] 6.95% | Potency [4] > 46 µM | Potency [5] > 9.22 µM | Potency [6]

CC(C)(C)C1CCC2(CC1)CCN(CCCN1CCOCC1)CC2
inactive: Potency [1] > 11.4 µM | activity change, negative = inhibition [2] 11.9% | activity, negative = inhibition [8] -3.69% | Potency [4] > 46 µM | Potency [5] > 9.22 µM | Potency [6]

Cc1nn(-c2ccc(S(=O)(=O)O)cc2)c(O)c1N=Nc1ccc(-c2ccc(N=Nc3ccc4c(S(=O)(=O)O)cc(S(=O)(=O)O)c(N)c4c3O)c(O)c2)cc1O.[Cu].[Cu]
inactive: Potency [1] > 11.4 µM | activity change, negative = inhibition [2] 8.16% | activity change, negative = inhibition [3] 6.08% | Potency [4] > 46 µM | Potency [5] > 9.22 µM | Potency [6] | Potency [7]

C[C@@]1(CO)[C@H](O)CC[C@]2(C)[C@@H]1CC[C@H]1C[C@H]3C[C@]12CC[C@]3(O)COC(=O)CN
inactive: Potency [1] > 11.4 µM | activity change, negative = inhibition [2] 5.13% | activity change, negative = inhibition [3] 23.5% | Potency [4] > 46 µM | Potency [5] > 9.22 µM | Potency [6] | Potency [7]

COc1ccc(C[C@H](O)CN2CCOCC2)cc1
inactive: Potency [1] > 11.4 µM | activity change, negative = inhibition [2] -3.04% | activity, negative = inhibition [8] 9.2% | Potency [4] > 46 µM | Potency [5] > 9.22 µM | Potency [6] | Potency [7]

N=C(CC(=O)Nc1ccccn1)c1ccccc1
inactive: Potency [1] > 11.4 µM | activity change, negative = inhibition [2] 3.96% | activity change, negative = inhibition [3] 28.4% | Potency [4] > 46 µM | Potency [5] > 9.22 µM | Potency [6] | Potency [7]

Cc1cc(OCC(=O)O)c(Cl)cc1Cl
inactive: Potency [1] > 11.4 µM | activity change, negative = inhibition [2] 2.52% | activity change, negative = inhibition [3] 2.25% | Potency [4] > 46 µM | Potency [5] > 9.22 µM | Potency [6] | Potency [7]

O=C1C2=C(Nc3cc([N+](=O)[O-])ccc3N2)O[C@@H]1c1ccc([C@H]2OC3=C(Nc4ccc([N+](=O)[O-])cc4N3)C2=O)cc1
inactive: Potency [1] > 11.4 µM | activity change, negative = inhibition [2] -12.2% | activity change, negative = inhibition [3] 4.88% | Potency [4] > 46 µM | Potency [5] > 9.22 µM | Potency [6] | Potency [7] | Potency [13]

O=[N+]([O-])c1ccc(CS(=O)Cc2ccccc2)cc1 (stereo not given)
active: Potency [9] 1.26 µM
inactive: Potency [1] > 11.4 µM | activity change, negative = inhibition [2] -8.79% | activity change, negative = inhibition [3] -22% | Potency [4] > 46 µM | Potency [5] > 9.22 µM | Potency [6] | Potency [7]
